Assays:
[1] = target: Sphingosine kinase 1 (Homo sapiens) (UniProt Q9NYA1); conditions: at 1 µM;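 also: mean SPHK1 inhibition value reported from the GSK PKIS kinase panel screen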
[2] = target: T1, Sphingosine kinase 2 (Homo sapiens) (UniProt Q9NRA0); conditions: at 0.1 µM
T1 sequence (whole entry): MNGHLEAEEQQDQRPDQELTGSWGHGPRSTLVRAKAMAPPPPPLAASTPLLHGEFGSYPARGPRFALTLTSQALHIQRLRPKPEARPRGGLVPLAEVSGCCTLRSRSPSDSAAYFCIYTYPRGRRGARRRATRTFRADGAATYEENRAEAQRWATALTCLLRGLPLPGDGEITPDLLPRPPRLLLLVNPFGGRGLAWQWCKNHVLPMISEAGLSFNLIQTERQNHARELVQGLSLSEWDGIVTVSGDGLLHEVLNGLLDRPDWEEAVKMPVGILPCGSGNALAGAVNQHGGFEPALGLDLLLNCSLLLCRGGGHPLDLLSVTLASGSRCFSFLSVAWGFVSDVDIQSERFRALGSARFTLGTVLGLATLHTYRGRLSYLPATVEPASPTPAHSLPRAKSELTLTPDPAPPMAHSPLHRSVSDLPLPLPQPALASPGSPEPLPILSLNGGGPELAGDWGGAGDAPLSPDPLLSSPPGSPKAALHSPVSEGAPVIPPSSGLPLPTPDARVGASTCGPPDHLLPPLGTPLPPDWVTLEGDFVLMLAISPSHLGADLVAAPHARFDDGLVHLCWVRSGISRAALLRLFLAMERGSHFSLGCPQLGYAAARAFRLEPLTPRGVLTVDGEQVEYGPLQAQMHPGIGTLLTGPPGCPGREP

[3] = target: T1, Sphingosine kinase 2 (Homo sapiens); conditions: at 1 µM
[4] = target: Casein kinase II subunit alpha (Homo sapiens) (UniProt P68400); conditions: at 0.1 µM
[5] = target: Casein kinase II subunit alpha (Homo sapiens) (UniProt P68400); conditions: at 1 µM
[6] = target: T2, Inhibitor of nuclear factor kappa-B kinase subunit alpha (Homo sapiens) (UniProt O15111); conditions: at 0.1 µM
T2 sequence (whole entry): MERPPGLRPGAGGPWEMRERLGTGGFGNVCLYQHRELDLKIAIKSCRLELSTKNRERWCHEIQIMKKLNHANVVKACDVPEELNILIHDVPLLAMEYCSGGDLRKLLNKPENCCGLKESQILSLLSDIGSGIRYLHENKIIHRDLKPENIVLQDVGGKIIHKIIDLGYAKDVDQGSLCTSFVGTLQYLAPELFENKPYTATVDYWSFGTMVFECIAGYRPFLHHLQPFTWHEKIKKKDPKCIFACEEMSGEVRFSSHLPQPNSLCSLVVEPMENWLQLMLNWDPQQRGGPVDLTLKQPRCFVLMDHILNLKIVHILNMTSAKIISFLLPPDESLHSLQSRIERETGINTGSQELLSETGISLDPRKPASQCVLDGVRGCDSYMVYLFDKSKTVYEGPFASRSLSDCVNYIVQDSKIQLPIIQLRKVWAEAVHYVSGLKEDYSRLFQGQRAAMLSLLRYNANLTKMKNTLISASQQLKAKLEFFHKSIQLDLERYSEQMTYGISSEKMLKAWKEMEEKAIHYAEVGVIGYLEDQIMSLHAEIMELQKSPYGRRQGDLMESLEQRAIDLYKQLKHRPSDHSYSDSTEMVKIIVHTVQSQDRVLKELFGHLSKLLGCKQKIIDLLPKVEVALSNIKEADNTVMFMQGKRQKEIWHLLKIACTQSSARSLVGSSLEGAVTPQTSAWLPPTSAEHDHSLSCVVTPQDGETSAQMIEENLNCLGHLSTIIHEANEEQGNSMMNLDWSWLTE

[7] = target: T2, Inhibitor of nuclear factor kappa-B kinase subunit alpha (Homo sapiens); conditions: at 1 µM
[8] = target: T3, Inhibitor of nuclear factor kappa-B kinase subunit beta (Homo sapiens) (UniProt O14920); conditions: at 0.1 µM
T3 sequence (whole entry): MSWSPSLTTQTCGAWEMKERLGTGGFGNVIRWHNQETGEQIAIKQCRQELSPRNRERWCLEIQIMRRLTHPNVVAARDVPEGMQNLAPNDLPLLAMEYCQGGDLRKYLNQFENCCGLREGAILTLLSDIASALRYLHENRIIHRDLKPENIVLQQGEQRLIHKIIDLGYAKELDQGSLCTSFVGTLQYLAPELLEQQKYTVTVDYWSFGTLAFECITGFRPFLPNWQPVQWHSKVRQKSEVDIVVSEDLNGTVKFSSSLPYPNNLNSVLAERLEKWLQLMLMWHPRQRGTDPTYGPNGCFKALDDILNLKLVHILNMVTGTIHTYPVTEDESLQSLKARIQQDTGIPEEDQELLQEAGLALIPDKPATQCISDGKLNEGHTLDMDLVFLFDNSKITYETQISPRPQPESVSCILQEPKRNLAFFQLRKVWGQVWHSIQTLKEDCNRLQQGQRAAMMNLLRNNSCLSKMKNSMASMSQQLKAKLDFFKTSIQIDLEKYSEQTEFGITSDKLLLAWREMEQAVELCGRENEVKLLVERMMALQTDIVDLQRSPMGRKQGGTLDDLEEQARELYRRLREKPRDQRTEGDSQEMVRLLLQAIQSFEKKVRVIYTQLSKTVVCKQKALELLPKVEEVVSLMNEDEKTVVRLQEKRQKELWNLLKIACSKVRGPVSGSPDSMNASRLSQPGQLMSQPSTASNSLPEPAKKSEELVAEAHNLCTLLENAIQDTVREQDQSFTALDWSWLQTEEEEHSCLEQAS

[9] = target: T3, Inhibitor of nuclear factor kappa-B kinase subunit beta (Homo sapiens); conditions: at 1 µM
[10] = target: T4, Inhibitor of nuclear factor kappa-B kinase subunit epsilon (Homo sapiens) (UniProt Q14164); conditions: at 0.1 µM
T4 sequence (whole entry): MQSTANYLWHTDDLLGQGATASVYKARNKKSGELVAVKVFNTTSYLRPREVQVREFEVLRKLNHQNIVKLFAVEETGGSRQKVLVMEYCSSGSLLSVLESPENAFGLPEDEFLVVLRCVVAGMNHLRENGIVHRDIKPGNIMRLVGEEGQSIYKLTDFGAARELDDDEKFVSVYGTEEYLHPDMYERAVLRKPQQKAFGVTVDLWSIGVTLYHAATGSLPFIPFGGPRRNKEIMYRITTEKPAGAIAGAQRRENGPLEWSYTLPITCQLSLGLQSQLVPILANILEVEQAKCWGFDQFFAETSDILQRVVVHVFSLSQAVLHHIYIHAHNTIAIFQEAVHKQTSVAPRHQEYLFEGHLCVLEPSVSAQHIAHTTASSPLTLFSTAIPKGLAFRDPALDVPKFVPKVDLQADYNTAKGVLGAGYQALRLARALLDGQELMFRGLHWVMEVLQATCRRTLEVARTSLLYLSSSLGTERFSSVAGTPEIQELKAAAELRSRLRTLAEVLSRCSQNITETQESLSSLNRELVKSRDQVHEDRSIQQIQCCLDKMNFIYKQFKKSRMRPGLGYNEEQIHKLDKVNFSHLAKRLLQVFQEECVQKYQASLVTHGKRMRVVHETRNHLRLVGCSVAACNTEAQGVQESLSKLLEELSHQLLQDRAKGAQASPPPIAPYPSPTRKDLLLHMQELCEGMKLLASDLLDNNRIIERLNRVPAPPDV

[11] = target: T4, Inhibitor of nuclear factor kappa-B kinase subunit epsilon (Homo sapiens); conditions: at 1 µM
[12] = target: T5, Serine/threonine-protein kinase Nek1 (Homo sapiens) (UniProt Q96PY6); conditions: at 0.1 µM
T5 sequence (whole entry): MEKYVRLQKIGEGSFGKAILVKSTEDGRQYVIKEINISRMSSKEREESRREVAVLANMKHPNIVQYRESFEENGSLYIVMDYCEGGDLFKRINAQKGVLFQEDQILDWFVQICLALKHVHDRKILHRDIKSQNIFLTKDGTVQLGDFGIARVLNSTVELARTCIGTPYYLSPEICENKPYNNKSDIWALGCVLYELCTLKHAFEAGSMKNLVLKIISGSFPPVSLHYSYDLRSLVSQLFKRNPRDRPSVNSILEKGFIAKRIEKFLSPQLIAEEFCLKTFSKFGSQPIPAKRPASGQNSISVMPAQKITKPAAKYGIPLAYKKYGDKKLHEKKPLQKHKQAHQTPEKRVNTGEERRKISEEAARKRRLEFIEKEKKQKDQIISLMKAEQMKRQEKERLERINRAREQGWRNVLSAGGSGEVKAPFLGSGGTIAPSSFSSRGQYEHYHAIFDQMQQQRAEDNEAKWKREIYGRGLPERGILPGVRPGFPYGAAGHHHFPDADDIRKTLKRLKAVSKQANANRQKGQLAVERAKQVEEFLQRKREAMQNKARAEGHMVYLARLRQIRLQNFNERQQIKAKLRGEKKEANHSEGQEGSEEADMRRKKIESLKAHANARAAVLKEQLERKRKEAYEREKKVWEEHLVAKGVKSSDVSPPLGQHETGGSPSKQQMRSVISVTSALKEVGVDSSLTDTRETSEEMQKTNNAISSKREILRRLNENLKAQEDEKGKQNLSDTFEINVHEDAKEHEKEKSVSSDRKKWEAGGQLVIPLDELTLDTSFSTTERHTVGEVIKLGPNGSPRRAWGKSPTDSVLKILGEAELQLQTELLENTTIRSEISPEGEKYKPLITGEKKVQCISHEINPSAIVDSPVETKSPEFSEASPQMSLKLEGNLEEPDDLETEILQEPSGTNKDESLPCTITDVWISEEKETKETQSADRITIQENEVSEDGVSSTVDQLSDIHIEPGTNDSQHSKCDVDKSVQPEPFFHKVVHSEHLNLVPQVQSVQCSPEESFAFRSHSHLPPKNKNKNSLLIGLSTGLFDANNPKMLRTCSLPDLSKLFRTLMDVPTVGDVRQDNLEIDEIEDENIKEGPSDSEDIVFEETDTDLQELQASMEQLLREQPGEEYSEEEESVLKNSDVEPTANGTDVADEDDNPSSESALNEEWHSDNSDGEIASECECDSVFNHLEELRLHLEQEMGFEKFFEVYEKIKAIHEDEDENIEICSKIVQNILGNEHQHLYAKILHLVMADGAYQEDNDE

[13] = target: T5, Serine/threonine-protein kinase Nek1 (Homo sapiens); conditions: at 1 µM
[14] = target: T6, Serine/threonine-protein kinase Nek2 (Homo sapiens) (UniProt P51955); conditions: at 0.1 µM
T6 sequence (whole entry): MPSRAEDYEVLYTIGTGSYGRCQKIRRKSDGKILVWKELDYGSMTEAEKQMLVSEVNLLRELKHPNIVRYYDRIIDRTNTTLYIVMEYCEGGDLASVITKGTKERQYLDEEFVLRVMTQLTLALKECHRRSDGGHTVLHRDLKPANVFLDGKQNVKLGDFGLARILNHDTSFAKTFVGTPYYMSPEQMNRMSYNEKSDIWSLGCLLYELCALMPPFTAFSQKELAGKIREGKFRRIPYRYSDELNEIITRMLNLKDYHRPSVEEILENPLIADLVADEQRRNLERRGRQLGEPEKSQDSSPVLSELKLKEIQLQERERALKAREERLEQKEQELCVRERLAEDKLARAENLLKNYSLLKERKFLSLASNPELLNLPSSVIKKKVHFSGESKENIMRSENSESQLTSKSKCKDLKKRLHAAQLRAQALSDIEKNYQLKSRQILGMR

[15] = target: T6, Serine/threonine-protein kinase Nek2 (Homo sapiens); conditions: at 1 µM
[16] = target: Serine/threonine-protein kinase Nek6 (Homo sapiens) (UniProt Q9HC98); conditions: at 0.1 µM
[17] = target: Serine/threonine-protein kinase Nek6 (Homo sapiens) (UniProt Q9HC98); conditions: at 1 µM
[18] = target: Serine/threonine-protein kinase Nek7 (Homo sapiens) (UniProt Q8TDX7); conditions: at 0.1 µM
[19] = target: Serine/threonine-protein kinase Nek7 (Homo sapiens) (UniProt Q8TDX7); conditions: at 1 µM
[20] = target: T7, Serine/threonine-protein kinase Nek9 (Homo sapiens) (UniProt Q8TD19); conditions: at 0.1 µM;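 also: reported value is the mean percent inhibition of NEK9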
T7 sequence (whole entry): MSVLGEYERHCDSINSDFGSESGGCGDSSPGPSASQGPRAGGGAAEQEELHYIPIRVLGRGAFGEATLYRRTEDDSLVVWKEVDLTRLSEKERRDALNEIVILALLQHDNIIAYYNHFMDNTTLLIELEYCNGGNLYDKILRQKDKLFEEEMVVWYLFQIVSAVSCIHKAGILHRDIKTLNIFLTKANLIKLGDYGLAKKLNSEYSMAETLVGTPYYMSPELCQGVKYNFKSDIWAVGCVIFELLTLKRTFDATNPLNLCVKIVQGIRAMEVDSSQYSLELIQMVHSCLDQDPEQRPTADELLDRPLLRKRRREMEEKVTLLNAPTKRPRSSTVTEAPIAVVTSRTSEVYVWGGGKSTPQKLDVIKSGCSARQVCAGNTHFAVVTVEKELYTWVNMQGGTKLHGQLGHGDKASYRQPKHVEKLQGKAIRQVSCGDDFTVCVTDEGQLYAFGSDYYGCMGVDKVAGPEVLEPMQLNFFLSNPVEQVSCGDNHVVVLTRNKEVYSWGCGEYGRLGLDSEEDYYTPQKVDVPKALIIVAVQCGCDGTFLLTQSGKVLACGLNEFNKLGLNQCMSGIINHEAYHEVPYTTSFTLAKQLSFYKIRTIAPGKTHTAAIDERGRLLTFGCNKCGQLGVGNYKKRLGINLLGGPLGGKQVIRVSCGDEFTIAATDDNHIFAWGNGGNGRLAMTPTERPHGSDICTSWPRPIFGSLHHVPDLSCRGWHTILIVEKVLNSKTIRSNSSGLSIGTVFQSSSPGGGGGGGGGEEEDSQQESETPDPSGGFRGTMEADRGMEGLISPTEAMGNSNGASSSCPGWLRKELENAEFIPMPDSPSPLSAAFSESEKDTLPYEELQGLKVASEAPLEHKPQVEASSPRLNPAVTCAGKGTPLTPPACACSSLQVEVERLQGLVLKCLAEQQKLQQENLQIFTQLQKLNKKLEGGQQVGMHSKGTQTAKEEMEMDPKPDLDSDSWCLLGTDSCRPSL

Chain of Serine/threonine-protein kinase Nek6 (Homo sapiens) (Q9HC98 whole entry): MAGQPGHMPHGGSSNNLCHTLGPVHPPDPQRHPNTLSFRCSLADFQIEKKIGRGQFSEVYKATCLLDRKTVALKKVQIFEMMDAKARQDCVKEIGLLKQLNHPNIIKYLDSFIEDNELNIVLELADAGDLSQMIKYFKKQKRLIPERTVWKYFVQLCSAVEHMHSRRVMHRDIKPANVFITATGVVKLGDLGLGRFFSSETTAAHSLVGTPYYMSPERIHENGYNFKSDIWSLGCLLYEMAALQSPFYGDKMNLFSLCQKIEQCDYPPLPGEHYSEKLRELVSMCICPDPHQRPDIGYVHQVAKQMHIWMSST
Chain of Casein kinase II subunit alpha (Homo sapiens) (P68400 whole entry, looked up): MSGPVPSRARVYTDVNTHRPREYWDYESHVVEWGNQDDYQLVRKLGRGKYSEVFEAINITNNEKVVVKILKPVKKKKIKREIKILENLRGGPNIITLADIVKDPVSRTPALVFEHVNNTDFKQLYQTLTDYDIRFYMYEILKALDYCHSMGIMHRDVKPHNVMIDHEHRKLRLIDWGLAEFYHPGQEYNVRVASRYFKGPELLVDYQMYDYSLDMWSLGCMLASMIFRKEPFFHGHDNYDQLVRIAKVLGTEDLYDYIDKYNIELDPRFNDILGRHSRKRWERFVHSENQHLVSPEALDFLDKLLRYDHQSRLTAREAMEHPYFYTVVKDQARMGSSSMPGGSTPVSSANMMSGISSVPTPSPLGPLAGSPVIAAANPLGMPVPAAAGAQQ
Chain of Serine/threonine-protein kinase Nek7 (Homo sapiens) (Q8TDX7 whole entry, looked up): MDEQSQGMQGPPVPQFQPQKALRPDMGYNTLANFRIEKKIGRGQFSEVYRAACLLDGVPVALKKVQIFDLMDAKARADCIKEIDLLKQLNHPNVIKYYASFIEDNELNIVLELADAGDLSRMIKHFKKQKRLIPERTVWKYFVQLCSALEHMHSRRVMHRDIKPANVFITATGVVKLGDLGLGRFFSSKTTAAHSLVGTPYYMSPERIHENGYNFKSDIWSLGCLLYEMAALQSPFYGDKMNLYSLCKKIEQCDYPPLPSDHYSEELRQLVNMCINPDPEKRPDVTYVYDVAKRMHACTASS
Chain of Sphingosine kinase 1 (Homo sapiens) (Q9NYA1 whole entry): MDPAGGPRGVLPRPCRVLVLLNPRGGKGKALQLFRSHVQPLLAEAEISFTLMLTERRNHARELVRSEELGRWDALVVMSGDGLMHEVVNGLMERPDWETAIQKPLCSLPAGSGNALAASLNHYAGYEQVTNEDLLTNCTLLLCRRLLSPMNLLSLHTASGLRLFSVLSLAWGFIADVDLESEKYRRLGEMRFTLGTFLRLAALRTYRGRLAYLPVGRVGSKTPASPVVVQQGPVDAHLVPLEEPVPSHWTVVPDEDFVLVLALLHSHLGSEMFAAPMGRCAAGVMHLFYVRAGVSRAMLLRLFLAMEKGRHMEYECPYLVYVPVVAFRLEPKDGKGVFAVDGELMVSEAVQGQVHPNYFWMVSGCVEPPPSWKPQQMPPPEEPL

SMILES: COc1cc(N2CCN(C(C)C)CC2)ccc1Nc1nc(Nc2cccc3ncccc23)c2cc[nH]c2n1
- inhibition [1]: -2%
- inhibition [2]: 0%
- inhibition [3]: -0.78%
- inhibition [4]: 1.04%
- inhibition [5]: 1.8%
- inhibition [6]: 4.1%
- inhibition [7]: -3.72%
- inhibition [8]: 1.05%
- inhibition [9]: -2.01%
- inhibition [10]: -1.3%
- inhibition [11]: 0.88%
- inhibition [12]: -0.11%
- inhibition [13]: 0.84%
- inhibition [14]: -0.73%
- inhibition [15]: -0.48%
- inhibition [16]: -0.86%
- inhibition [17]: -2.27%
- inhibition [18]: 1.54%
- inhibition [19]: -0.41%
- inhibition [20]: 4.56%

Source: ChEMBL document CHEMBL1961873, “Compounds: GSK PKIS; Assays: Nanosyn kinase panel” (2012)
